Measured values reported in PubChem BioAssay AID430 (Sanford-Burnham Center for Chemical Genomics, 2006).
Out of some 63,000 compounds screened, about 1,100 (1.7%) were called active. For the sample, actives were picked, then their nearest neighbours and some compounds at random. Entries with a potency or affinity are not part of this list. A number with no mark means an inactive call. Rule as the data show it: active = cytotoxicity above about 50%; inactive = the rest.

Test: HPDE-C7 pancreatic duct cell viability loss – fluorescence, HTS (AID 430);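 also: cells exposed to compound for 48 hours before viability readout; 0% = vehicle and 100% = reference cytotoxic drug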
Conditions: HPDE-C7 pancreatic duct cells viability, at 10 µM, stronger effect = higher value

Compound | cytotoxicity
CCOC(=O)N1CCN(Cc2cc(=O)oc3ccc4ccccc4c23)CC1 | 14.3%
C=C1c2ccc(C)cc2NC(=O)N1c1ccccc1 | -11.1%
Clc1ccc(OCc2nc(-c3ccccn3)no2)c(Br)c1 | 4.3%
COC(=O)c1sc(NC(=O)c2ccco2)nc1C | -3.5%
Cc1onc(-c2ccccc2)c1C(=O)Nc1ccccc1N1CCOCC1 | 4.9%
COCCCn1c(=O)c2ccccc2c2ccccc2c1=O | -14.8%
CCn1c(SCc2nc3ccccc3[nH]2)nnc1-c1ccccc1OC | -14.9%
CCn1ncc(C2=NOC(C(=O)Nc3cccnc3)C2)c1C (configuration not stated) | -4.8%
CCOC(=O)Cn1c(=O)n(Cc2ccco2)c(=O)c2ccc(C(=O)NCCc3ccccc3)cc21 | 7.2%
COc1ccc(S(=O)(=O)Nc2nc(C(F)(F)F)cs2)cc1 | -2.3%
Cc1ccc(S(=O)(=O)N(CCC#N)CCN2CCCC2)cc1 | -4.9%
O=C(Nc1ccc2oc(-c3ccccc3)nc2c1)c1cccnc1 | 18.1%
Cn1c(Cn2c(=O)sc3ccccc32)nnc1SCc1ccc(F)cc1 | -3.2%
COc1ccc(Cl)cc1S(=O)(=O)n1nnc2ccccc21 | 3.1%
CCSc1nnc(NC(=O)CSc2nnc(Cc3cccn3C)n2-c2ccc(F)cc2)s1 | 65.6% (active)
c1ccc(-c2cc(-c3nc(-c4ccccn4)no3)c3ccccc3n2)cc1 | 70.4% (active)
CCc1ccc(C2CC(=O)N3CN(c4ccccc4)CSC3=C2C#N)cc1 (configuration not stated) | -1.3%
C=CCn1c(C)cc(C(=O)CSc2nnc(NCc3ccccc3)s2)c1C | 52.9% (active)
O=C(Cc1ccc(Cl)cc1)Nc1ccc(N2CCN(C(=O)c3ccco3)CC2)c(Cl)c1 | 19.6%
CCOc1ccc(C2CC(=O)c3c([nH]c(C(=O)OC)c3C)C2)cc1OC (configuration not stated) | 2.6%
Cc1ccc(N(CC(O)CN(C)C)S(=O)(=O)c2ccccc2)cc1 (configuration not stated) | 3.3%

Compound | cytotoxicity
Cc1cc(NC(=O)COC(=O)c2cccc(S(=O)(=O)N3CCOCC3)c2)no1 | -14.7%
O=C(O)c1ccc(CN2C(=O)CSC2=S)cc1 | 19.2%
COc1cc2c(cc1OC)C(c1cc(OC)c(OC)c(OC)c1)NCC2 (configuration not stated) | 4.6%
O=C(COC(=O)C1c2ccccc2Oc2ccccc21)NC1CCS(=O)(=O)C1 (configuration not stated) | -3.2%
CC(C)CN(C#N)c1nc(N2CCOCC2)nc(N2CCOCC2)n1 | 6.3%
O=C(c1cccc(OC(F)F)c1)N1CCN(c2ncccn2)CC1 | -14.1%
CCc1cc(-c2[nH]ncc2-c2ccc3c(c2)OCO3)c(O)cc1O | 46.1%
CCOC(=O)N1CCN(CC(=O)Nc2cc(OCC)ccc2OCC)CC1 | -9.8%
CCCC(=O)Nc1ccccc1-c1nnn(CC(=O)Nc2ccc(OC)cc2)n1 | -30.9%
N#Cc1cc2c(nc1SCC(=O)Nc1sc3c(c1C#N)CCC3)CCCCC2 | 23.2%
COc1cccc(Oc2cn[nH]c2-c2ccc(OC)cc2O)c1 | 72.7% (active)
O=C(Nc1ccc(Cl)cc1)Nc1ccccc1C(=O)NCc1ccco1 | 8.1%
COC(=O)CN1CCN(C(=O)c2ccc(F)cc2)c2ccccc2C1 | -14.6%
Cc1nnc(SCC(=O)Nc2cc(C(F)(F)F)ccc2N2CCOCC2)o1 | 12.9%
O=C1C=C(O)CC(c2ccc(Cl)cc2)C1 (configuration not stated) | 31.1%
COc1cccc(CNC(=O)Cn2cccc2)c1 | -4.3%
O=C(CCNS(=O)(=O)c1cccc2nsnc12)N1CC(=O)N(CCc2ccccc2)C(=O)C1 | -14.8%
C=C1[C@@H](C)C2[C@H](Cc3ccccc3)NC(=O)[C@]23OC(=O)CC[C@H](O)CCC[C@H](C)C/C=C/[C@H]3[C@@H]1O (some centres not stated) | 67.8% (active)
Cc1cc(C)n(-c2nc3c(c(=O)[nH]c(=O)n3C)n2CCc2ccccc2)n1 | 5.1%
CCOc1ccc(-c2nc(N)nc(C)c2-c2ccc(OC)c(OC)c2)c(O)c1 | 3.7%
CCOc1ccccc1C1CC(=O)NC2=C1C(=O)CC(C)(C)C2 (configuration not stated) | 9.7%

Compound | cytotoxicity
CN(C)CCCNC(=O)Cc1ccc(Br)cc1 | -3.8%
Cc1nnc2n1N=CC=C(c1ccccc1)S2 | 57.5% (active)
COc1ccc(C2CC(=O)c3c([nH]c(C(=O)OC(C)C)c3C)C2)cc1OC (configuration not stated) | -7.1%
Cc1cccc(S(=O)(=O)Nc2cccc(-c3cn4ccsc4n3)c2)c1 | 36.1%
COc1ccc(Cl)cc1NC(=O)C1CCCN(S(=O)(=O)c2cccc3nonc23)C1 (configuration not stated) | -12.6%
COc1ccccc1-c1cc(-c2cc(Cl)ccc2O)n[nH]1 | -8%
CCOCCN1CCN(c2c(C)c(C)nc3cc(-c4cc(OC)cc(OC)c4)nn23)CC1 | 21.4%
C=CCN(CC=C)S(=O)(=O)c1ccc2nsnc2c1 | -6.7%
Cc1cccc(OCC(O)Cn2c(-n3nc(C)cc3C)nc3c2c(=O)[nH]c(=O)n3C)c1 (configuration not stated) | -2.9%
Cc1cc2cc(CNC(=O)c3ccc(Br)o3)ccc2n1C | -1.5%
CCOC(=O)c1oc2ccc(S(=O)(=O)N3CCOCC3)cc2c1C | 3.6%
O=C(CCn1c(=O)oc2ccccc21)N1CCN(c2ccccc2F)CC1 | 1.4%
CC(Oc1ccc(Cl)cc1Cl)C(=O)NCCCn1ccnc1 (configuration not stated) | -1.6%
CC(C)OC(=O)CSc1nnc(-c2cnccn2)n1-c1ccc(Cl)cc1 | 9.2%
CC(C)=CC(=O)Nc1ccccc1Br | -7.7%
CC(=NC1CCCC1)c1c(C)[nH]n(-c2nc3ccccc3s2)c1=O | -9.3%
Cc1cc(NC(=O)C(C)(C)C)no1 | -22.1%
Cc1cc(C)n2nc(SCC(=O)NCc3ccco3)nc2n1 | -20.4%
Cc1cccc(-n2ncc3c(NCc4ccco4)ncnc32)c1 | 64.1% (active)
CCn1cc(C(=O)NC2CCCCCC2)c2cc(OC)c(OC)cc2c1=O | -1.3%
